Among the data in PubChem BioAssay (EPA / NIEHS) are outcome and AC50 values, retold here.

Calls of active or inactive are those of the source. Rule for the calls: active = hit-call score of the fitted dose curve at least 0.9, where 1 is the maximum; inactive = score below 0.9.

Read-out in test [1]: Thrombomodulin, THBD (gene 7056)
The test can be described thus: BSK_3C_Thrombomodulin: BioMAP Diversity Plus: 3C Assay for Thrombomodulin Biomarker Activity (AID 2283029). The settings on record: primary human endothelial cells (HUVEC); actives raise or lower the signal. A digest of the protocol:
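Read-out is ELISA of thrombomodulin on human umbilical vein endothelium 24 h after chemical dosing. Gain or loss of signal is scored relative to DMSO. Overt cytotoxicity is checked in parallel cultures by sulforhodamine B staining.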

Read-out in test [2]: Urokinase-type plasminogen activator receptor (uPAR), PLAUR (gene 5329)
The test can be described thus: BSK_4H_uPAR: BioMAP Diversity Plus: 4H Assay for Urokinase-type plasminogen activator receptor (uPAR) Biomarker Activity (AID 2283030). To be noted: primary human endothelial cells (HUVEC); actives raise or lower the signal. The essentials: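 uPAR level read by ELISA on HUVEC cultures (BioMAP 4H) 24 h post-dosing, analyzed for gain or loss relative to DMSO. Parallel SRB staining assessed overt cytotoxicity.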

Read-out in test [3]: Vascular endothelial growth factor receptor 2 (Homo sapiens) (UniProt P35968)
The test can be described thus: BSK_4H_VEGFRII: BioMAP Diversity Plus: 4H Assay for Vascular endothelial growth factor receptor 2 (VEGFR2) Biomarker Activity (AID 2283031). To be noted: primary human endothelial cells (HUVEC); actives raise or lower the signal. The essentials:
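Measured by ELISA after 24 h of compound treatment: VEGFR2 on primary human umbilical vein endothelial cells, fitted in both directions relative to DMSO. Parallel cultures received SRB staining (560 nm) for overt cytotoxicity.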

Read-out in test [4]: Human Leukocyte Antigen - DR isotype (HLADR), HLA-DRA (gene 3122)
The test can be described thus: BSK_BE3C_HLADR: BioMAP Diversity Plus: BE3C Assay for Human Leukocyte Antigen - DR isotype (HLADR) Biomarker Activity (AID 2283032). The settings on record: primary human bronchial epithelial cells; actives raise or lower the signal. The essentials:
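ELISA read-out of HLA-DR on human lung bronchial epithelial primary cells, measured 24 h post-dosing. Both increases and decreases were scored relative to DMSO vehicle.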

Read-out in test [5]: Vascular cell adhesion molecule 1 (VCAM1), VCAM1 (gene 7412)
The test can be described thus: BSK_4H_VCAM1: BioMAP Diversity Plus: 4H Assay for Vascular cell adhesion molecule 1 (VCAM1) Biomarker Activity (AID 2283033).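 For outcome: cell-surface VCAM-1 protein measured by ELISA.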 The settings on record: primary human endothelial cells (HUVEC); actives raise or lower the signal. The essentials:
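ELISA read-out of VCAM-1 on human umbilical vein endothelium 24 hours after chemical dosing; gain or loss of signal was fitted relative to DMSO, with sulforhodamine B staining of parallel cultures flagging overt cytotoxicity.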

Read-out in test [6]: Monokine induced gamma interferon (MIG), CXCL9 (gene 4283)
Kind of test: BSK_BE3C_MIG: BioMAP Diversity Plus: BE3C Assay for Monokine induced gamma interferon (MIG) Biomarker Activity (AID 2283035). The settings on record: primary human bronchial epithelial cells; actives raise or lower the signal. A digest of the protocol: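 ELISA read-out of MIG in human lung bronchial epithelial primary cultures, 24 h post-dosing. Bidirectional curve fit vs DMSO baseline.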

Read-out in test [7]: Transforming growth factor beta 1 (TGFb1), TGFB1 (gene 7040)
Kind of test: BSK_BE3C_TGFb1: BioMAP Diversity Plus: BE3C Assay for Transforming growth factor beta 1 (TGFb1) Biomarker Activity (AID 2283036;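 for outcome: TGF-b1 protein level measured by ELISA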). The settings on record: primary human bronchial epithelial cells; actives raise or lower the signal. The essentials:
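Primary human lung bronchial epithelial cells; compound exposure 24 h; TGF-b1 by ELISA; bidirectional fit, DMSO baseline. Parallel SRB total-protein staining for cytotoxicity.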

Read-out in test [8]: Plasminogen activator inhibitor-1 (PAI1), SERPINE1 (gene 5054)
Kind of test: BSK_BE3C_PAI1: BioMAP Diversity Plus: BE3C Assay for Plasminogen activator inhibitor-1 (PAI1) Biomarker Activity (AID 2283037). To be noted: primary human bronchial epithelial cells; actives raise or lower the signal. A digest of the protocol: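 Primary human lung bronchial epithelial cells; chemical dosing; 24 h; PAI-1 measured by ELISA; bidirectional fit referenced to DMSO as negative control.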

Read-out in test [9]: urokinase plasminogen activator (uPA), PLAU (gene 5328)
The test can be described thus: BSK_BE3C_uPA: BioMAP Diversity Plus: BE3C Assay for urokinase plasminogen activator (uPA) Biomarker Activity (AID 2283038).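 For outcome: uPA protein level quantified by ELISA in cell cultures; uPA read one day after compound addition.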 To be noted: primary human bronchial epithelial cells; actives raise or lower the signal. The essentials:
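ELISA for uPA on human primary bronchial epithelial cultures 24 h post-treatment, gain or loss against DMSO. Parallel SRB staining (0.1% after 10% TCA fixation, 560 nm) assessed overt cytotoxicity.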

Read-out in test [10]: Urokinase-type plasminogen activator receptor (uPAR), PLAUR (gene 5329)
The test can be described thus: BSK_BE3C_uPAR: BioMAP Diversity Plus: BE3C Assay for Urokinase-type plasminogen activator receptor (uPAR) Biomarker Activity (AID 2283039).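 For outcome: uPAR protein level measured by ELISA on the cells; cells exposed to compound for one day before measurement.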 To be noted: primary human bronchial epithelial cells; actives raise or lower the signal. A digest of the protocol:
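Human bronchial epithelial primary cells; chemical exposure 24 h; uPAR by ELISA; bidirectional fit vs DMSO control.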

Read-out in test [11]: Tissue plasminogen activator (tPA), PLAT (gene 5327)
The test can be described thus: BSK_BE3C_tPA: BioMAP Diversity Plus: BE3C Assay for Tissue plasminogen activator (tPA) Biomarker Activity (AID 2283041).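 For outcome: tPA level quantified by ELISA one day after compound addition.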 To be noted: primary human bronchial epithelial cells; actives raise or lower the signal. The essentials:
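Primary human lung bronchial epithelial cultures receive test chemical; after 24 h, tPA is quantified by ELISA, and gain or loss of signal is fitted bidirectionally relative to DMSO baseline.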

Read-out in test [12]: Interleukin-8 (IL8), CXCL8 (gene 3576)
The test can be described thus: BSK_CASM3C_IL8: BioMAP Diversity Plus: CASM3C Assay for Interleukin-8 (IL8) Biomarker Activity (AID 2283042).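 Note: IL-8 protein level quantified by ELISA.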 To be noted: primary human coronary artery smooth muscle cells; actives raise or lower the signal.

Read-out in test [13]: Human Leukocyte Antigen - DR isotype (HLADR), HLA-DRA (gene 3122)
The test can be described thus: BSK_CASM3C_HLADR: BioMAP Diversity Plus: CASM3C Assay for Human Leukocyte Antigen - DR isotype (HLADR) Biomarker Activity (AID 2283043).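 Note: cell-surface HLA-DR protein level quantified by ELISA.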 The settings on record: primary human coronary artery smooth muscle cells; actives raise or lower the signal.

Read-out in test [14]: Macrophage colony-stimulating factor (MCSF), CSF1 (gene 1435)
Kind of test: BSK_CASM3C_MCSF: BioMAP Diversity Plus: CASM3C Assay for Macrophage colony-stimulating factor (MCSF) Biomarker Activity (AID 2283044).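 Note: M-CSF protein amount quantified by ELISA after 24 h exposure.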 To be noted: primary human coronary artery smooth muscle cells; actives raise or lower the signal.

Read-out in test [15]: Low-density lipoprotein receptor (LDLR), LDLR (gene 3949)
The test can be described thus: BSK_CASM3C_LDLR: BioMAP Diversity Plus: CASM3C Assay for Low-density lipoprotein receptor (LDLR) Biomarker Activity (AID 2283045).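 Note: LDLR protein level on the cell surface quantified by ELISA.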 The settings on record: primary human coronary artery smooth muscle cells; actives raise or lower the signal.

Read-out in test [16]: Monocyte Chemoattractant Protein-1 (MCP1), CCL2 (gene 6347)
Kind of test: BSK_CASM3C_MCP1: BioMAP Diversity Plus: CASM3C Assay for Monocyte Chemoattractant Protein-1 (MCP1) Biomarker Activity (AID 2283046).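 Note: MCP-1 level quantified by ELISA 24 h after dosing.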 To be noted: primary human coronary artery smooth muscle cells; actives raise or lower the signal.

Test [17] is described as follows: BSK_CASM3C_Proliferation: Cell Proliferation Assessment in the BioMAP Diversity Plus: CASM3C Assay (AID 2283047).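 Note: sulforhodamine B total protein stain as relative cell number at 560 nm; sub-confluent cells exposed 48 h before staining; fitted both ways against DMSO so gain or loss of cell number.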 The settings on record: primary human coronary artery smooth muscle cells.
Read-out in test [18]: Monokine induced gamma interferon (MIG), CXCL9 (gene 4283)
The test can be described thus: BSK_CASM3C_MIG: BioMAP Diversity Plus: CASM3C Assay for Monokine induced gamma interferon (MIG) Biomarker Activity (AID 2283048).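 Note: MIG protein level measured by ELISA.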 The settings on record: primary human coronary artery smooth muscle cells; actives raise or lower the signal.

Read-out in test [19]: Interleukin-6 (IL6), IL6 (gene 3569)
Kind of test: BSK_CASM3C_IL6: BioMAP Diversity Plus: CASM3C Assay for Interleukin-6 (IL6) Biomarker Activity for (AID 2283040). To be noted: primary human coronary artery smooth muscle cells; actives raise or lower the signal.

Read-out in test [20]: Interferon-gamma inducible Protein 10 (IP10), CXCL10 (gene 3627)
Kind of test: BSK_BE3C_IP10: BioMAP Diversity Plus: BE3C Assay for Interferon-gamma inducible Protein 10 (IP10) Biomarker Activity (AID 2283034). The settings on record: primary human bronchial epithelial cells; actives raise or lower the signal. A digest of the protocol: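 Chemical is dosed onto human lung bronchial epithelial primary cells, cultures are incubated 24 h, and IP-10 is then quantified by ELISA. Gain or loss of signal is fitted in both directions relative to DMSO.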

Broadly, the AC50 is the concentration giving half of the maximal activity seen. As for `Oc1ccc(-c2ccccc2)cc1`, the outcome in test [1], in test [2], in test [3], in test [4], in [5] and in test [6] was inactive. The result in [7], in [8], in [9], in [10], in [11] and in [12] was inactive. Further, the result in test [13], in test [16] and in test [18] was inactive. Further, the figures for the AC50 in test [14], in test [15] and in test [17] were 32500 nM (active), 3970 nM (active) and 6000 nM (active), respectively.
As to `CC12CC1(C)C(=O)N(c1cc(Cl)cc(Cl)c1)C2=O` (stereo not given), the result in [1], in [2], in test [3], in test [4], in test [5] and in test [6] was inactive. The result in test [7], in test [8], in test [9], in test [10], in test [19] and in test [11] was inactive. For the same molecule, the result in [12], in [13], in [14], in test [15], in test [16] and in test [17] was inactive. Besides, the outcome in test [18] was inactive.
Take `C=C(C)C(=O)[O][Sn]([CH2]CCC)([CH2]CCC)[CH2]CCC`: the half-maximal activity concentration (AC50) in [1] was 1160 nM (active); in [2], 148 nM (active); in test [4] it was 148 nM (active); in [5] it was 148 nM (active); in test [20], 336 nM (active); in test [6], 147 nM (active). Also, the half-maximal activity concentration (AC50) is 146 nM (active) in [7]; 146 nM (active) in test [8]; 215 nM (active) in test [9]; 146 nM (active) in [10]; 148 nM (active) in test [19]; 148 nM (active) in [11]. Besides, the AC50 is 359 nM (active) in test [12]; 148 nM (active) in test [13]; 326 nM (active) in [14]; 148 nM (active) in test [15]; 292 nM (active) in test [16]; 148 nM (active) in test [17]. Also, the AC50 in test [18] is 1030 nM (active).
Consider `ClCC(Cl)CCl`, for which the result in [1], in [2], in test [3], in test [4], in [5] and in test [6] was inactive. Also, the outcome in [7], in [8], in [9], in [10], in test [19] and in [11] was inactive. For the same molecule, the result in [12], in test [13], in test [14], in [15], in [16] and in test [17] was inactive. Also, the result in test [18] was inactive.
